Test results from PubChem BioAssay (NCATS).
Results filed as inconclusive are left out. A call without a number means that no potency is given here. Calls of active or inactive are those of the source. Calls come from the whole dose curve.

Legend:
[1] = Primary qHTS for Huh7 cytotoxicity: counterscreen for inhibitors of MERS-S pseudotyped particle cell entry (AID 1479147); conditions: outcome: dose series up to 57.1 µM unless noted
[2] = Primary qHTS for inhibitors of MERS-S pseudo-typed particle cell entry (AID 1479149); conditions: outcome: dose series up to 57.1 µM unless noted; note: nearly all actives have a fitted effect of over 60% in size
[3] = Primary qHTS for Vero E6 cytotoxicity: counterscreen for inhibitors of SARS-S pseudo-typed particle cell entry (AID 1479150); conditions: outcome: dose series up to 57.1 µM unless noted
[4] = Cytotoxicity counterscreen for inhibitors of SARS-CoV-2 cell entry (AID 1645845); conditions: outcome: dose series up to 57.1 µM unless noted; note: nearly all actives have a fitted effect of over 50% in size
Summary of the method: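 ATP-content luminescence (ATPLite 1step, 15 min RT) read after 48 h compound exposure of Expi293F cells stably expressing human ACE2; normalized to cells-only wells and media-only wells.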

[5] = Primary qHTS to identify inhibitors of SARS-CoV-2 cell entry (AID 1645846); conditions: SARS-CoV-2 pseudovirus cell entry assay, luminescence; activity change, negative = inhibition: at 57.1 µM (top of the series) unless noted; note: nearly all actives have a fitted effect of over 45% in size; note: potency is the fitted concentration of half-maximal effect
Summary of the method: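 HEK293 cells stably expressing human ACE2, pre-treated 1 h with compound, then infected with MLV particles pseudotyped with Wuhan-Hu-1 spike (C-terminal 19-aa truncation). Luciferase luminescence after 48 h at 37 °C, normalised to spike PP and bald PP.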

SMILES | Potency [1] | Potency [2] | Potency [3] | Potency [4] | activity change, negative = inhibition [5] | Potency [5]
OC[C@H]1O[C@H](O[C@H]2[C@H](O)[C@@H](O)[C@H](O)O[C@@H]2CO)[C@H](O)[C@@H](O)[C@@H]1O | inactive | inactive | inactive | inactive | -20.9% | –
CCCCC(O)c1ccccc1 (centres undefined) | inactive | inactive | inactive | inactive | – | –
CCCCCCCCCCCCCCCCCC(=O)OCCO | inactive | inactive | inactive | inactive | -12.3% | –
CC(C)OC(=O)[C@H](C)N[P@@](=O)(OC[C@H]1O[C@@H](n2ccc(=O)[nH]c2=O)[C@](C)(F)[C@@H]1O)Oc1ccccc1 | inactive | inactive | inactive | inactive | -25.3% | –
CN(C)CCC(O)(c1ccccc1)c1ccccc1Cl (centres undefined) | inactive | inactive | inactive | inactive | – | –
Cc1ccc(/C(=C\CN2CCCC2)c2cccc(/C=C/C(=O)O)n2)cc1 | inactive | inactive | inactive | inactive | – | –
CC1CCCCN1CCCOC(=O)c1ccccc1 (centres undefined) | inactive | inactive | inactive | inactive | – | –
CNCc1cc(-c2ccccc2F)n(S(=O)(=O)c2cccnc2)c1 | inactive | inactive | inactive | inactive | – | –
OC(c1ccccc1)(c1ccccc1)C12CC[N+](CCOCc3ccccc3)(CC1)CC2 | inactive | inactive | inactive | inactive | – | –
COc1cc(/C=C\C(=O)N2CCN(CC(=O)N3CCCC3)CC2)cc(OC)c1OC | inactive | inactive | inactive | inactive | – | inactive
OCCCNc1ccccc1 | inactive | inactive | inactive | inactive | -22.3% | –
O=C(O)C(O)C(O)C(=O)O (centres undefined) | inactive | inactive | inactive | inactive | -16.3% | –
COc1ccc(CNc2nc(N3CCC[C@H]3CO)ncc2C(=O)NCc2ncccn2)cc1Cl | inactive | inactive | inactive | inactive | – | inactive
CO[C@@H]1C[C@H](O[C@H]2[C@H](C)[C@H](O[C@@H]3O[C@@H](C)C[C@@H](N(C)C)[C@H]3OC(C)=O)[C@H](C)C[C@]3(CO3)C(=O)[C@H](C)[C@H](OC(C)=O)[C@H](C)[C@H](C)OC(=O)[C@@H]2C)O[C@H](C)[C@H]1OC(C)=O | inactive | inactive | inactive | inactive | -34.5% | –
CC(C)CCC[C@@H](C)[C@H]1CC[C@H]2[C@@H]3CC=C4C[C@@H](O)CC[C@]4(C)[C@@H]3CC[C@]12C | inactive | inactive | inactive | inactive | – | inactive
COc1cc(C[C@@H]2NCCc3cc(O)c(O)cc32)cc(OC)c1OC | inactive | inactive | inactive | inactive | -18.7% | –
CO/N=C(/C(=O)N[C@@H]1C(=O)N2C(C(=O)OC(C)OC(C)=O)=C(COC(N)=O)CS[C@H]12)c1ccco1 (some centres undefined) | inactive | inactive | inactive | inactive | -14.5% | –
CN1CCN(C2=Nc3ccccc3Cc3ccccc32)CC1 | inactive | inactive | inactive | inactive | -23.9% | –
Cc1c(Cl)c(C)[n+]([O-])c(Cl)c1-c1noc(-c2cc(O)c(O)c([N+](=O)[O-])c2)n1 | inactive | inactive | inactive | inactive | – | 14.1 µM (active)
CCCCC(F)(F)C1(O)CCC2C(CC(=O)C2CCCCCCC(=O)O)O1 (centres undefined) | inactive | inactive | inactive | inactive | – | inactive
N[C@@H](C(=O)N[C@@H]1C(=O)N2C(C(=O)O)=C(Cl)CC[C@H]12)c1ccccc1 | inactive | inactive | inactive | inactive | -20.1% | –
O=C(O)CCC/C=C\C[C@@H]1[C@@H](/C=C/[C@@H](O)COc2cccc(Cl)c2)[C@H](O)C[C@@H]1O | inactive | inactive | inactive | inactive | – | inactive
CCOc1nc2cccc(C(=O)O)c2n1Cc1ccc(-c2ccccc2-c2noc(=O)[nH]2)cc1 | inactive | inactive | inactive | inactive | -24.5% | –
Cc1cc(CC(C)C[Si](C)(O[Si](C)(C)C)O[Si](C)(C)C)c(O)c(-n2nc3ccccc3n2)c1 (centres undefined) | inactive | inactive | inactive | inactive | -21.7% [at 19 µM] | –
COc1ccc(-c2noc(CC(=O)O)c2-c2ccc(OC)cc2)cc1 | inactive | inactive | inactive | inactive | -24.5% | –
NC(=O)c1ccc[n+]([C@@H]2O[C@H](COP(=O)([O-])OP(=O)(O)OC[C@H]3O[C@@H](n4cnc5c(N)ncnc54)[C@H](O)[C@@H]3O)[C@@H](O)[C@H]2O)c1 | inactive | inactive | inactive | inactive | -19.8% | –
COc1c(O)cc2c(c1O)[C@H]1O[C@@H](CO)[C@H](O)[C@@H](O)[C@@H]1OC2=O | inactive | inactive | inactive | inactive | -14.9% | –
